Here are results for 40 sequences from the OligoGym collection.
Further: reference of the scale not given here.

The first assay deals with ACCN2. Nature of the assay: pooled miR-30 sensor sort-seq; sequence = guide strand. Particulars: shRNA.
As for TCGGTCGTAGAACTCACGCATG, the sensor-assay potency score (higher = more potent) was -0.983.
TTTTCCTCGTCGGCACAGCTTG yielded a sensor-assay potency score (higher = more potent) of -1.19.
Regarding TTTTCATCTGCCATCTGTGTGT, the sensor-assay potency score (higher = more potent) came out at 0.238.
The sequence TTTGCTGGGGATCTTGACCATG returned a sensor-assay potency score (higher = more potent) of -1.14.
Sequence TCAGATTTGTTGAACTTCTTGG displayed a sensor-assay potency score (higher = more potent) of 1.11.
On to TAGCACTTTCCATAGCGTGTGA, for which the sensor-assay potency score (higher = more potent) is -0.16.
The same measure, in the same setting: then TTTGTTGAACTTCTTGGCCAGG, with -0.861; and TGAACGTGTAGCACTTTCCATA, with -0.947.
Take TTGGCTAAAGCGGAACTCGTTG: the sensor-assay potency score (higher = more potent) is -0.0624.
ATAGCGTGTGAAGACCACCTTG had a sensor-assay potency score (higher = more potent) of -0.485.
Same read-out and setting: then TTTGACGTCGTCCAGGCTGAGG, with -1.49.
The sequence TGAACTTATAGGTATCAGGATG gave a sensor-assay potency score (higher = more potent) of -1.02.

In the next assay the target is ACCN3. The assay is described as above. Particulars: shRNA.
The sequence TAGCACTTTCCCATCCGGGTGA registered a sensor-assay potency score (higher = more potent) of 0.401.
In the case of TGTAGTAGCGCACCCTCTCAGC, the sensor-assay potency score (higher = more potent) was -1.06.
TTGTCTCGGAACACCTCACAGA had a sensor-assay potency score (higher = more potent) of -0.903.
In the case of TTCGGCAGCCGCACTTCCGAGC, the sensor-assay potency score (higher = more potent) was -1.09.
Sequence TAAATGTGTAGCACTTTCCCAT gave a sensor-assay potency score (higher = more potent) of -0.325.
Sequence TGTAGCACTTTCCCATCCGGGT showed a sensor-assay potency score (higher = more potent) of -0.708.
Regarding TTGCACAGGGTGACAGCCGGGA, the sensor-assay potency score (higher = more potent) was -0.486.
In turn, TATCCCAGGACCTTGTCTCGGA gave a sensor-assay potency score (higher = more potent) of -0.411.
As to TTTCTCGCTCATCCAGGGCAGT, the sensor-assay potency score (higher = more potent) is -1.12.
TAGTAGTGGTGAGCAGCTCTGC came in with a sensor-assay potency score (higher = more potent) of -0.938.

Another assay deals with ACOT1. The assay is described as above. The settings on record: shRNA.
In turn, TCGCACGTCGCGCTTCACCAGC returned a sensor-assay potency score (higher = more potent) of -1.56.
Still for that read-out and setting: the result for TACCTCAGGATGACTGAGCAAG reads -0.802.
On to ATCTTTGGTCACCTTGATGCGA, for which the sensor-assay potency score (higher = more potent) is -0.779.
AACATGTCCACAATGCCAGGAA: the sensor-assay potency score (higher = more potent) is -0.319.
As for TTTTACCTCAGGATGACTGAGC, the sensor-assay potency score (higher = more potent) was -0.46.
Regarding AGCTCTTCTGGTCAGGTCCTTC, the sensor-assay potency score (higher = more potent) was -1.49.
On to TAGCGCTCGTGCCGCACCCGGC, for which the sensor-assay potency score (higher = more potent) was -1.32.
The sequence TTCATAGTTATAGTAAGCCAGA yielded a sensor-assay potency score (higher = more potent) of -1.24.
In turn, TTGTAGCGTAAGGTTCCCCCAA yielded a sensor-assay potency score (higher = more potent) of -1.03.
ATTCGCACCGGTTCGTCCCAGC yielded a sensor-assay potency score (higher = more potent) of -0.912.
On the same count and under the same terms, the result for TGAGCAAGTAGTTCACAGCTTC reads -0.12; that for AGTTGTGGTCATCCTGACCTAC, -1.25.

The target in another assay is ACOT6. The description is as above. Particulars: shRNA.
As to TAGTGATTTTTACTTTTCCTAG, the sensor-assay potency score (higher = more potent) was -1.27.
Turning to TAATGTAGAGGAGCTACTGTGT, the sensor-assay potency score (higher = more potent) is 0.0472.
In turn, TTACTTTTCCTAGATCATCGAC displayed a sensor-assay potency score (higher = more potent) of -0.0892.
With TTTCCCATGAGCTTGTAGCCTT, the sensor-assay potency score (higher = more potent) is -0.268.
The sequence TTAGGAATAATCATATCCTTGT yielded a sensor-assay potency score (higher = more potent) of 0.922.
Same read-out and setting: the result for TTGGTGATTGTGTTCCTCCAGT reads -0.204.
